Most compounds without a hit are left out; they make up all but 1.2% or so of the library.
Avidin bead fluor – avidin bead compound fluorescence profile. Avidin beads, compound fluorescence 488/530 nm, flow cytometry; stronger effect = higher value. fluorescence (KMESF) at 10 µM. 0.38% of 220,000 active; in the data active means fluorescence above about 47
RGS16-Gao HTS – RGS16-Galphao interaction regulator (human); O15492+P09471; bead-based flow cytometry RGS16-Galphao binding, fluorescence; actives lie on both sides; binding response (% of control), % at 10 µM; 0.38% of 220,000 active;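 further: Galphao activated by GDP with aluminum fluoride before binding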
RGS7-Gao reg – regulators of human RGS7-Galphao interaction | P09471 | Multiplexed bead flow cytometry, RGS7-Galphao binding; actives lie on both sides | binding response (% of control), % at 10 µM | 0.35% of 220,000 active | AID 1439; in the data active means binding response below about 49% or above about 150%; inconclusive means no clear call, values can overlap the other calls; inactive means in between;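 further: fluorescent Galphao held in activated GDP-AlF4 state binding bead-coupled RGS7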
Target sequence (P09471 whole entry, looked up): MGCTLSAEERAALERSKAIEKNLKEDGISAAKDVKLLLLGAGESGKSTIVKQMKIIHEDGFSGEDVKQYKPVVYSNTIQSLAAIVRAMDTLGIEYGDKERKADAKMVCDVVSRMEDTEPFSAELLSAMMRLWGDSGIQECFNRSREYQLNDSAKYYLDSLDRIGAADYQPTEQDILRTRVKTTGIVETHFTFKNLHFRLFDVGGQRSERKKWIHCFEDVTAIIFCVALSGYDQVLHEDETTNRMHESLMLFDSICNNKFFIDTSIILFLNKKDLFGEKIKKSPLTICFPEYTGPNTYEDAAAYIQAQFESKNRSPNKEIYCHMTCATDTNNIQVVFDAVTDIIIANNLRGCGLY
RGS8-Gao reg – regulators of human RGS8-Galphao interaction. P09471. multiplexed bead flow cytometry, RGS8-Galphao binding; actives lie on both sides. response (percent of control binding), % at 10 µM. 0.34% of 220,000 active. AID 1423; in the data active means response below about 60% or above about 140%; inactive means in between;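 further: Galphao activated as the GDP aluminium fluoride complex binding bead-coupled RGS8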
GSH bead fluor – compound fluoresces at 488/530 nm on GSH beads. 0.25% of 190,000 active. GSH beads flow cytometry, compound fluorescence 488/530 nm; stronger effect = higher value. fluorescence (KMESF) at 10 µM; in the data active means fluorescence above about 89;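 further: glutathione beads carrying GST-tagged Bcl family fusion proteins plus one bare bead set; values are compound well signal with DMSO vehicle wells as background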
RGS4-Gao reg – human RGS4-Galphao interaction regulation; 0.33% of 220,000 active; Multiplexed bead flow cytometry, RGS4-Galphao binding; actives lie on both sides; binding response (% of control), % at 10 µM; P09471; AID 1415; in the data active means binding response below about 49% or above about 150%; inactive means in between;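 further: fluorescent Galphao activated with aluminum fluoride binding bead-coupled RGS4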
RGS-Gao – RGS4-Galphao interaction regulator (human). shares compounds with RGS16-Gao HTS. multiplexed bead flow cytometry, RGS–Galpha-o binding. RGS4–Galpha-o binding response, % at 10 µM. 99% of 1,600 active. AID 1504;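 further: fluorescently labeled Galpha-o bound to GDP with aluminium fluoride binding biotinylated RGS beads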
Biotin-avidin – counter-screen: compounds disrupting biotin binding to avidin beads; inhibition, % at 10 µM; streptavidin beads, fluorescein-biotin binding, flow cytometry; 1,700 tested, under 10 active; shares compounds with RGS16-Gao HTS;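 active means inhibition above 50%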;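 further: median green fluorescence of gated singlet beads compared with DMSO control wells; 0% = DMSO wells and 100% = complete loss of bead fluorescence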
RGS8-Gao confirm – confirmation of regulators of human RGS8-Galphao interaction; shares compounds with RGS16-Gao HTS; bead-based flow cytometry RGS8-Galphao binding, fluorescence; actives lie on both sides; binding response (% of control), % at 10 µM; 3% of 1,700 active; in the data active means binding response below about 72% or above about 130%; inactive means in between;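 further: Galphao activated as GDP AlF4 complex before binding bead RGS8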
RGS7-Gao confirm – RGS7-Galphao interaction regulation, single point confirmation | shares compounds with RGS16-Gao HTS | bead-based flow cytometry RGS7-Galphao binding; actives lie on both sides | response (percent of control binding), % at 10 µM | 7.8% of 1,700 active | AID 1837; in the data active means response below about 75% or above about 130%; inactive means in between;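 further: fluorescent Galphao activated with GDP and aluminum fluoride binding bead-coupled RGS7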
RGS16-Gao single – confirmation of regulators of human RGS16-Galphao interaction; shares compounds with RGS16-Gao HTS; bead-based flow cytometry, RGS16-Galphao binding; actives lie on both sides; response (% of control binding), % at 10 µM; 4% of 1,700 active; AID 1838; in the data active means response below about 74% or above about 130%; inactive means in between;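 further: Galphao activated as the GDP aluminium fluoride complex binding bead-coupled RGS16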
RGS4-Gao single – RGS4-Galphao interaction regulation, single point confirmation; shares compounds with RGS16-Gao HTS; RGS4-Galphao binding, multiplexed bead flow cytometry; actives lie on both sides; binding response (% of control), % at 10 µM; 4% of 1,700 active; in the data active means binding response below about 74% or above about 130%; inactive means in between
RGS19-Gao single – confirmation of regulators of human RGS19-Galphao interaction | shares compounds with RGS16-Gao HTS | bead-based flow cytometry RGS19-Galphao binding; actives lie on both sides | response (percent of control binding), % at 10 µM | 5% of 1,700 active | AID 1841; in the data active means response below about 50% or above about 160%; inactive means in between;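 further: 100% = no compound control and 0% = blank background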
Target sequence (P09471 whole entry, looked up): as above
Target sequence (P49795 whole entry, looked up): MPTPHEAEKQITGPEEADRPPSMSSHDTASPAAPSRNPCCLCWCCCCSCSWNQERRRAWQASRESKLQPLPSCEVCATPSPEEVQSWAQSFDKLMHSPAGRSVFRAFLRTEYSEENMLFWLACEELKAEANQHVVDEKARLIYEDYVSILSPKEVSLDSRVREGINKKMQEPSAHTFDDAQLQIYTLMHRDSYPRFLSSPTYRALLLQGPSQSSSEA
The depositor's hits bear a star; ? = inconclusive; · = not tested or not shown; [ ] = remark or other dose. Unless noted, how the calls were made is not given here.

SMILES	Avidin bead fluor	RGS16-Gao HTS	RGS7-Gao reg	RGS8-Gao reg	GSH bead fluor	RGS4-Gao reg	RGS-Gao	Biotin-avidin	RGS8-Gao confirm	RGS7-Gao confirm	RGS16-Gao single	RGS4-Gao single	RGS19-Gao single
CCOc1ccc(NC(=O)N(C2CCCC2)C2CCN(C(C)=O)CC2)cc1	7	101	101	102	18	103	·	·	·	·	·	·	·
C[C@H]1O[C@H](O[C@H]2[C@H](O)[C@@H](O)[C@@H](O[C@H]3[C@H](O)[C@@H](O)C(O)O[C@@H]3CO)O[C@@H]2CO)[C@H](O)[C@@H](O)[C@@H]1N[C@H]1C=C(CO)[C@@H](O)[C@H](O)[C@H]1O (stereo partly drawn)	8	94	104	98	65	98	·	·	·	·	·	·	·
Oc1ccc(N2CCN(C(c3cccnc3)c3nnnn3Cc3ccccc3)CC2)cc1 (stereo not drawn)	-4	-26*	-9.4*	8.1*	29	-26*	·	0	88	99	91	97	77
O=C(O)Cn1ncn(-c2ccc(OC(F)(F)F)cc2)c1=O	9	98	96	101	16	98	·	·	·	·	·	·	·
CCC(C)(C)NC(=O)C(c1cccn1C)N(C(=O)Cn1nnc2ccccc21)c1ccccc1OC (stereo not drawn)	5	24*	79	68	16	77	77*	-1	97	48*	79	60*	59
COC(=O)[C@@H]1CC[C@H](C)[C@@H](c2ccc(C)cc2)N1C(=O)c1ccc(/C=N/OCC[C@@H]2C=C[C@H](OC(C)=O)[C@@H](COC(C)=O)O2)cc1	6	74	97	95	18	97	·	·	·	·	·	·	·
CCO[C@@H]1OC(C(=O)N2CCN(Cc3ccc4c(c3)OCO4)CC2)=C[C@H](c2cn(C(C)=O)c3ccccc23)[C@H]1CCCO	7	123	167*[activator]	107	19	137	137*	-1	105	104	109	105	111
CCCSc1nc2c(cnn2-c2ccccc2)c(=O)n1N	7	99	?	97	·	98	·	·	·	·	·	·	·
O=C(Nc1cccc(O)c1)c1noc2c1CCCCC2	·	·	·	·	32	·	·	1	107	106	110	103	103
O=C(NCC(=O)N1CCN(S(=O)(=O)/C=C/c2ccccc2)CC1)c1ccc(Cl)cc1	8	97	?	99	·	97	·	·	·	·	·	·	·
O=C(O)C[C@@H]1C(=O)O[C@@H]2C(COC(=O)c3cc(O)c(O)c(O)c3)O[C@@H](OC(=O)c3cc(O)c(O)c(O)c3)[C@@H](OC(=O)c3cc(O)c(O)c4c3[C@H]1[C@H](O)C(=O)O4)[C@H]2OC(=O)c1cc(O)c(O)c(O)c1 (stereo partly drawn)	6	43	?	38*	·	2.5*	·	0	39*	-12*	39*	-0.5*	42*
O=C(c1ccc(=O)[nH]c1)N(Cc1cccs1)C1(C(=O)NC2CCCC2)CCCCC1	4	259*[activator]	108	141*[activator]	10	116	116*	-1	104	105	105	103	101
CC(C)n1c(-c2cccnc2)nc2cnccc21	32	214	121	140*[activator]	17	122	122*	·	·	·	·	·	·
O=C(Cn1nnc2ccccc21)N1CCCCC1	12	128	106	108	13	105	·	·	·	·	·	·	·
CCOC(=O)C(=CNc1cc(C(F)(F)F)ccc1N1CCOCC1)C(=O)OCC	7	114	?	110	·	117	·	·	·	·	·	·	·
FC(F)(F)c1cccc(Cc2noc(CN3CCC(c4ccncc4)CC3)n2)c1	7	109	103	105	14	102	·	·	·	·	·	·	·
NC(=O)[C@@H]1CCNc2c(I)cc([N+](=O)[O-])cc2C(=O)N[C@@H](CCC(=O)O)C(=O)N[C@@H](CO)C(=O)N1	10	404*[activator]	99	134	25	108	108*	·	·	·	·	·	·
Cc1cc(N)ccc1-n1c(C)ccc1C	28	98	98	98	10	101	·	·	·	·	·	·	·
CC(C)C(=O)NC(NC1CCS(=O)(=O)C1)C(Cl)(Cl)Cl (stereo not drawn)	14	107	113	110	21	100	·	·	·	·	·	·	·
COc1ccc(C)c2sc(NC(=O)C3=COCCO3)nc12	175*	109	313*[activator]	84	25	132	132*	·	·	·	·	·	·
COCCN1Cc2cccc(C(=O)NCc3ccc4c(c3)OCO4)c2C1=O	6	20*	92	70	22	89	89*	1	106	99	109	103	106
C#Cc1ccc([C@H]2C=C(C(=O)Nc3ccccc3)O[C@@H](OCc3ccc(CO)cc3)C2)cc1	9	100	?	100	·	101	·	·	·	·	·	·	·
CSc1ccccc1NC(=O)C1C2CCC(C2)C1C(=O)O (stereo not drawn)	1	21*	33*	40*	14	24*	·	2	100	100	102	101	115
O=C(Nc1nnc(-c2ccccc2Cl)o1)c1cc2cc([N+](=O)[O-])ccc2s1	8	17*	92	83	5	94	94*	·	·	·	·	·	·
N/C(=N\OCc1ccc([N+](=O)[O-])cc1)c1ccncc1	10	97	?	101	17	99	·	·	·	·	·	·	·
SMILES	Avidin bead fluor	RGS16-Gao HTS	RGS7-Gao reg	RGS8-Gao reg	GSH bead fluor	RGS4-Gao reg	RGS-Gao	Biotin-avidin	RGS8-Gao confirm	RGS7-Gao confirm	RGS16-Gao single	RGS4-Gao single	RGS19-Gao single
CCCCCC(=O)N/N=C(\C)c1ccc(NC(=O)c2ccco2)cc1	17	113	110	107	38	112	·	·	·	·	·	·	·
COC(=O)c1c(C(=O)NCc2ccccc2)ncn1CC(O)COc1ccccc1 (stereo not drawn)	9	-175*	86	96	15	58	58*	0	83	74*	80	79	75
COc1ccccc1CNC(=O)CCSCc1cccc(Cl)c1	15	241	98	146*[activator]	15	99	99*	-1	104	96	104	99	110
Cc1nn(-c2cc(N3CCOCC3)ccc2[N+](=O)[O-])c(=O)c2ccccc12	67*	101	161*[activator]	100	17	110	110*	-2	106	93	106	102	105
O=C(CNCC1(N2CCOCC2)CCCCC1)Nc1ccc(Cl)cc1	9	95	?	98	16	93	·	·	·	·	·	·	·
CCOC(=O)N1CCN(C(=S)NC(=O)c2ccc(F)c(F)c2)CC1	11	113	103	106	25	101	·	·	·	·	·	·	·
CCn1cc(C(=O)O)c(=O)c2cc(F)c(N3CCN(C(=S)NC(=O)c4ccccc4)CC3)cc21	8	90	?	93	·	90	·	·	·	·	·	·	·

Source: PubChem
